Our source for the activity (max response) and Potency values is PubChem BioAssay (NCATS).

Inconclusive results are not listed. Values without a mark were called inactive. The source made the active and inactive calls. Calls come from the whole dose curve; as a rule, active = well fitted cell-killing curve with a large enough effect; inconclusive = small, poorly fitted or top-dose-only effect; inactive = flat fitted curve, though single readings scatter.
% is set by controls: 0 for no effect and ±100 for the full control effect; potency is the fitted concentration of half-maximal effect.

This test can be described thus: Cellular viability qHTS for adrenocortical cancer (ACC) cell line SW-13 (AID 1963989).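 For activity (max response): cells grown in serum-free medium with ITS supplement.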 Note: nearly all actives have a fitted effect of over 65% in size. The following applies: SW-13 ACC cells viability, CellTiter-Glo, 48 h; activity (max response): stronger effect = lower value. The procedure, abridged: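 Luminescent ATP read-out (CellTiter-Glo, 20 min at room temperature) measured metabolically competent SW-13 cells after 48 h compound treatment. Final concentrations spanned up to 46 uM; bortezomib served as positive control.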
Background: Quantitative high-throughput screening tests each substance at several concentrations.
Take `Cc1nc2c([nH]1)c(=O)n(C)c(=O)n2Cc1ccco1`: the activity (max response) was -2.81%.
Take `Nc1cc(COc2c(Cl)cc(C[C@H](N)C(=O)O)cc2Cl)c2oc(-c3ccccc3)nc2c1`: the activity (max response) is 4.08%.
Same read-out and setting: with `CCOC(=O)C(=O)CCc1ccccc1` the figure was 6.65%; with `CCc1c(C)[nH]c2c1C(=O)C(CN1CCOCC1)CC2` (stereo not drawn), 7.75%; with `COC(=O)[C@H]1[C@H]2C[C@@H]3c4[nH]c5cc(OC)ccc5c4CCN3C[C@H]2C[C@@H](OC(=O)c2cc(OC)c(OC)c(OC)c2)[C@@H]1OC`, -15.6%.
For `CCCc1c(OCCCOc2ccc(OCC(=O)O)cc2)ccc(C(C)=O)c1O`, the activity (max response) is -13.7%.
In the case of `CCc1ccc(/C=C2/SC(=S)NC2=O)cc1`, the Potency is 25.1 µM (active).
For `COc1ccc(-c2oc3c(CC=C(C)C)c(OC4O[C@H](CO)[C@@H](O)[C@H](O)[C@H]4O)cc(O)c3c(=O)c2OC2O[C@@H](C)[C@H](O)[C@@H](O)[C@H]2O)cc1` (stereo partly drawn), the activity (max response) was 7.81%.
With `CCC(=O)c1c(O)cc(O)cc1O`, the activity (max response) is -1.99%.
Still for that read-out and setting: under `C=C1/C(=C/C=C2\CCCC3(C)[C@@H]([C@H](C)/C=C/C=C/C(O)(CC)CC)CC[C@@H]23)C[C@@H](O)C[C@@H]1O` (stereo partly drawn) stands -11%.
In the case of `CCCCCC=CCC=CCCCCCCCC(=O)OCC`, the activity (max response) is -4.47%.
For the molecule `CONC(=O)Nc1ccc(-c2sc3c(c2CN(C)C)c(=O)n(-c2ccc(OC)nn2)c(=O)n3Cc2c(F)cccc2F)cc1`, the activity (max response) is -5.64%.
`C[C@@H](O[C@H]1OCCN(Cc2n[nH]c(=O)[nH]2)[C@H]1c1ccc(F)cc1)c1cc(C(F)(F)F)cc(C(F)(F)F)c1`: the Potency was 18.4 µM (active).
